Tests used:
Assay in all cases: log2 ratio of Biotin-Ahx-Ub-VS probe labelling (fragment/DMSO); higher = less target engagement (more negative = stronger competition), active = hit call of the paper (q ≤ 0.05, log2 ratio ≤ -1)
Conditions in all cases: compound concentration: 200 uM; treatment time: 3 h
USP34 = USP34 (UniProt Q70CQ2)
Summary of the method: (§1)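 Triplicate samples of HEK293T lysate, 495 µg each, received fragment at 200 µM or vehicle for 3 h, followed by Biotin-Ahx-Ub-VS (0.5 µM final) for 1 h. After NeutrAvidin enrichment of labelled DUBs and LysC/trypsin digestion, peptides were run by diaPASEF LC-MS/MS. The values are average log2 fragment/vehicle ratios from global-median-normalised Spectronaut label-free quantities, tested by unpaired t-test on proteins having ≥2 unique peptides.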

USP36 = biological target: T1, USP36 (UniProt Q9P275)
T1 sequence (whole entry): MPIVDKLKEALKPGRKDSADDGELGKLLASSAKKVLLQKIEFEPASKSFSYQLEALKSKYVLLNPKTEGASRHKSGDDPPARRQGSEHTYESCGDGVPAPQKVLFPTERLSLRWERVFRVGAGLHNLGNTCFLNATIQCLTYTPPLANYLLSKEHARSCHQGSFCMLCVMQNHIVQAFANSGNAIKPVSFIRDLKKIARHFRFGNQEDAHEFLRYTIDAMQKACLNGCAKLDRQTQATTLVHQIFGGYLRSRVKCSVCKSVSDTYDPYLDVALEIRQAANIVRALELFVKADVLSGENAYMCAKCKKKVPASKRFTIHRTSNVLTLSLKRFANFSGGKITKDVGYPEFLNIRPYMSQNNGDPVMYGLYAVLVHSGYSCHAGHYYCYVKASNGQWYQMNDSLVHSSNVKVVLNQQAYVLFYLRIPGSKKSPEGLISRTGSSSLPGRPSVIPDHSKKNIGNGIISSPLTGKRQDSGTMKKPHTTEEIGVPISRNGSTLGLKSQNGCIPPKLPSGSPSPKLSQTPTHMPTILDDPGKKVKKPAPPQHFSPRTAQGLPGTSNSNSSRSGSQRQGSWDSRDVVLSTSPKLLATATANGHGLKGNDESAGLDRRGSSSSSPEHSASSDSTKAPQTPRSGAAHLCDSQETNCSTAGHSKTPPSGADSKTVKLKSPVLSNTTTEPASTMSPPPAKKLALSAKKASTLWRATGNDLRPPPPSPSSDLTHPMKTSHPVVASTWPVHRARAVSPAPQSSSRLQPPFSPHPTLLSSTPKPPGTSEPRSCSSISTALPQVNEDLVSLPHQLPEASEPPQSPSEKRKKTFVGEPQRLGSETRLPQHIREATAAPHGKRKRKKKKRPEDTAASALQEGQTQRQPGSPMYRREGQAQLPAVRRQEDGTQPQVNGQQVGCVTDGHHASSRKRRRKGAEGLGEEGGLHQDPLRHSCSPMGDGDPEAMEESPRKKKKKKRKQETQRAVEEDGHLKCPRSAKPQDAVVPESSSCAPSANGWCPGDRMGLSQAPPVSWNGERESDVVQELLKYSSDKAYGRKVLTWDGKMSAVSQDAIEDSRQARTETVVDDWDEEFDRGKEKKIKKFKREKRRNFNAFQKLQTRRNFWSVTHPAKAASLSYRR
Summary of the method: as §1

USP38 = biological target: T2, USP38 (UniProt Q8NB14)
T2 sequence (whole entry): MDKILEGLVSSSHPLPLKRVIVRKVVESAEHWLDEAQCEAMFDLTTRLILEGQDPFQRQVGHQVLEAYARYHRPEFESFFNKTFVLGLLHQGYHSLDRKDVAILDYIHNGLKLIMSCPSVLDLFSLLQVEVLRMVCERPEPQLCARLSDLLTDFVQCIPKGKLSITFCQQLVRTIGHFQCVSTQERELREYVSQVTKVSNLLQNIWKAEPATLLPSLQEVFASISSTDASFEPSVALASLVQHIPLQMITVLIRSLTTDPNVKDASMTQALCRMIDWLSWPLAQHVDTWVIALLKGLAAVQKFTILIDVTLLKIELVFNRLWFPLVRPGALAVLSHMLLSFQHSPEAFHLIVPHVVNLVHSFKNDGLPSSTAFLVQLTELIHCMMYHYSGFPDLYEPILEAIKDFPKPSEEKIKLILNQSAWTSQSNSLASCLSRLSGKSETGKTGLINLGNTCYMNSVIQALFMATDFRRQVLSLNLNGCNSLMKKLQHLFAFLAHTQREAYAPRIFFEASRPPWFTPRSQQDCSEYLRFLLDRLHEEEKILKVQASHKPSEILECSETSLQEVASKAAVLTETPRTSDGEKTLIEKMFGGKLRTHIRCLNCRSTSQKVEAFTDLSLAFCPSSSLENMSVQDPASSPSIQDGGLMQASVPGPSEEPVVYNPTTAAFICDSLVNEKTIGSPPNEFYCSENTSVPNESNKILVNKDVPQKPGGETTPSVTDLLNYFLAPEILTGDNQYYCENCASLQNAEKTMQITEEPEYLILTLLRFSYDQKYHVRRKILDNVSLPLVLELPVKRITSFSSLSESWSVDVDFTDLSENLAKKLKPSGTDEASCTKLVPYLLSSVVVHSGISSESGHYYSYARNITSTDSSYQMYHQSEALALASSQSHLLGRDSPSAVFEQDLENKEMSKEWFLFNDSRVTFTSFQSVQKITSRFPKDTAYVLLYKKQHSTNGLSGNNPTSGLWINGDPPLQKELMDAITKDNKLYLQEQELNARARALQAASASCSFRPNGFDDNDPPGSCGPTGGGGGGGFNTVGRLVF
Summary of the method: as §1

USP39 = biological target: T3, USP39 (UniProt Q53GS9)
T3 sequence (whole entry): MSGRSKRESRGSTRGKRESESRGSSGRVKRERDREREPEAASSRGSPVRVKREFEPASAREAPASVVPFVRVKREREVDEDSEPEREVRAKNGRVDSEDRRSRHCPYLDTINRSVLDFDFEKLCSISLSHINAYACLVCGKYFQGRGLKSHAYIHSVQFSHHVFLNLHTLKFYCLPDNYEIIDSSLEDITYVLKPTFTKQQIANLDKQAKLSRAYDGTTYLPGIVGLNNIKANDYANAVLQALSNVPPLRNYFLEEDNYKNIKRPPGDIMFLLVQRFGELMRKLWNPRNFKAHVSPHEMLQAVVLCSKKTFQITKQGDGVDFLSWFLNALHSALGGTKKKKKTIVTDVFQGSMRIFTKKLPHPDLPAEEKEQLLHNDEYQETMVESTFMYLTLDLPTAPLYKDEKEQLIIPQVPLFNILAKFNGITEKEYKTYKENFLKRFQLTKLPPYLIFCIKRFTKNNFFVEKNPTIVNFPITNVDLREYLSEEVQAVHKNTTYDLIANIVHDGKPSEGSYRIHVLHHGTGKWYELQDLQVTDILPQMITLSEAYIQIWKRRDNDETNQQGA
Summary of the method: as §1

USP4 = biological target: T4, USP4 (UniProt Q13107)
T4 sequence (whole entry): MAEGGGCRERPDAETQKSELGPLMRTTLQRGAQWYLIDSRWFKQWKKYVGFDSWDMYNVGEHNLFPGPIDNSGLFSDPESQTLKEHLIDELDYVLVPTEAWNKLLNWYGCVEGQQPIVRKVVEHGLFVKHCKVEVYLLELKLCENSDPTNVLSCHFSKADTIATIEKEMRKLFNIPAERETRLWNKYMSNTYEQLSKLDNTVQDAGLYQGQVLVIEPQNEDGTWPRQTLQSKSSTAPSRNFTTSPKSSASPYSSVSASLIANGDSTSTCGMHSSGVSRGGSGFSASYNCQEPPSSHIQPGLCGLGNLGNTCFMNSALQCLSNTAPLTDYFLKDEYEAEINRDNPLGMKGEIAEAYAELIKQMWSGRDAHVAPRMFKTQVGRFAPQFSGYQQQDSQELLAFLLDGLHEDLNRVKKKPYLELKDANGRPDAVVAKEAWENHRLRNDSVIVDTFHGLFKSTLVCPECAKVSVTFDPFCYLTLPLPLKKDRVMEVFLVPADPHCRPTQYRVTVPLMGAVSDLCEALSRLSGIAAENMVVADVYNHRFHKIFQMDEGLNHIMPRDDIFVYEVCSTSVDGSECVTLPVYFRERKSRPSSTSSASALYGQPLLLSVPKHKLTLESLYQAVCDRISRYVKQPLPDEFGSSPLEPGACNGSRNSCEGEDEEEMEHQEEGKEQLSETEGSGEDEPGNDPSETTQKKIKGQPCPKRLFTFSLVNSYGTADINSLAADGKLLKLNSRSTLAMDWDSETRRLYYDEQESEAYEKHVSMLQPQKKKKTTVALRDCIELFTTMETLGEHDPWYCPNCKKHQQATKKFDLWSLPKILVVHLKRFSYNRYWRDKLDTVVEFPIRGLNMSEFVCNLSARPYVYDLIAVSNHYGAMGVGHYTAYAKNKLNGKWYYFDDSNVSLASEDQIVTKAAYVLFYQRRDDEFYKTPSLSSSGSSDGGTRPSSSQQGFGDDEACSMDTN
Summary of the method: as §1

Measured: log2 ratio of Biotin-Ahx-Ub-VS probe labelling

USP34, sequence (Q70CQ2 whole entry, the tested form may be a part): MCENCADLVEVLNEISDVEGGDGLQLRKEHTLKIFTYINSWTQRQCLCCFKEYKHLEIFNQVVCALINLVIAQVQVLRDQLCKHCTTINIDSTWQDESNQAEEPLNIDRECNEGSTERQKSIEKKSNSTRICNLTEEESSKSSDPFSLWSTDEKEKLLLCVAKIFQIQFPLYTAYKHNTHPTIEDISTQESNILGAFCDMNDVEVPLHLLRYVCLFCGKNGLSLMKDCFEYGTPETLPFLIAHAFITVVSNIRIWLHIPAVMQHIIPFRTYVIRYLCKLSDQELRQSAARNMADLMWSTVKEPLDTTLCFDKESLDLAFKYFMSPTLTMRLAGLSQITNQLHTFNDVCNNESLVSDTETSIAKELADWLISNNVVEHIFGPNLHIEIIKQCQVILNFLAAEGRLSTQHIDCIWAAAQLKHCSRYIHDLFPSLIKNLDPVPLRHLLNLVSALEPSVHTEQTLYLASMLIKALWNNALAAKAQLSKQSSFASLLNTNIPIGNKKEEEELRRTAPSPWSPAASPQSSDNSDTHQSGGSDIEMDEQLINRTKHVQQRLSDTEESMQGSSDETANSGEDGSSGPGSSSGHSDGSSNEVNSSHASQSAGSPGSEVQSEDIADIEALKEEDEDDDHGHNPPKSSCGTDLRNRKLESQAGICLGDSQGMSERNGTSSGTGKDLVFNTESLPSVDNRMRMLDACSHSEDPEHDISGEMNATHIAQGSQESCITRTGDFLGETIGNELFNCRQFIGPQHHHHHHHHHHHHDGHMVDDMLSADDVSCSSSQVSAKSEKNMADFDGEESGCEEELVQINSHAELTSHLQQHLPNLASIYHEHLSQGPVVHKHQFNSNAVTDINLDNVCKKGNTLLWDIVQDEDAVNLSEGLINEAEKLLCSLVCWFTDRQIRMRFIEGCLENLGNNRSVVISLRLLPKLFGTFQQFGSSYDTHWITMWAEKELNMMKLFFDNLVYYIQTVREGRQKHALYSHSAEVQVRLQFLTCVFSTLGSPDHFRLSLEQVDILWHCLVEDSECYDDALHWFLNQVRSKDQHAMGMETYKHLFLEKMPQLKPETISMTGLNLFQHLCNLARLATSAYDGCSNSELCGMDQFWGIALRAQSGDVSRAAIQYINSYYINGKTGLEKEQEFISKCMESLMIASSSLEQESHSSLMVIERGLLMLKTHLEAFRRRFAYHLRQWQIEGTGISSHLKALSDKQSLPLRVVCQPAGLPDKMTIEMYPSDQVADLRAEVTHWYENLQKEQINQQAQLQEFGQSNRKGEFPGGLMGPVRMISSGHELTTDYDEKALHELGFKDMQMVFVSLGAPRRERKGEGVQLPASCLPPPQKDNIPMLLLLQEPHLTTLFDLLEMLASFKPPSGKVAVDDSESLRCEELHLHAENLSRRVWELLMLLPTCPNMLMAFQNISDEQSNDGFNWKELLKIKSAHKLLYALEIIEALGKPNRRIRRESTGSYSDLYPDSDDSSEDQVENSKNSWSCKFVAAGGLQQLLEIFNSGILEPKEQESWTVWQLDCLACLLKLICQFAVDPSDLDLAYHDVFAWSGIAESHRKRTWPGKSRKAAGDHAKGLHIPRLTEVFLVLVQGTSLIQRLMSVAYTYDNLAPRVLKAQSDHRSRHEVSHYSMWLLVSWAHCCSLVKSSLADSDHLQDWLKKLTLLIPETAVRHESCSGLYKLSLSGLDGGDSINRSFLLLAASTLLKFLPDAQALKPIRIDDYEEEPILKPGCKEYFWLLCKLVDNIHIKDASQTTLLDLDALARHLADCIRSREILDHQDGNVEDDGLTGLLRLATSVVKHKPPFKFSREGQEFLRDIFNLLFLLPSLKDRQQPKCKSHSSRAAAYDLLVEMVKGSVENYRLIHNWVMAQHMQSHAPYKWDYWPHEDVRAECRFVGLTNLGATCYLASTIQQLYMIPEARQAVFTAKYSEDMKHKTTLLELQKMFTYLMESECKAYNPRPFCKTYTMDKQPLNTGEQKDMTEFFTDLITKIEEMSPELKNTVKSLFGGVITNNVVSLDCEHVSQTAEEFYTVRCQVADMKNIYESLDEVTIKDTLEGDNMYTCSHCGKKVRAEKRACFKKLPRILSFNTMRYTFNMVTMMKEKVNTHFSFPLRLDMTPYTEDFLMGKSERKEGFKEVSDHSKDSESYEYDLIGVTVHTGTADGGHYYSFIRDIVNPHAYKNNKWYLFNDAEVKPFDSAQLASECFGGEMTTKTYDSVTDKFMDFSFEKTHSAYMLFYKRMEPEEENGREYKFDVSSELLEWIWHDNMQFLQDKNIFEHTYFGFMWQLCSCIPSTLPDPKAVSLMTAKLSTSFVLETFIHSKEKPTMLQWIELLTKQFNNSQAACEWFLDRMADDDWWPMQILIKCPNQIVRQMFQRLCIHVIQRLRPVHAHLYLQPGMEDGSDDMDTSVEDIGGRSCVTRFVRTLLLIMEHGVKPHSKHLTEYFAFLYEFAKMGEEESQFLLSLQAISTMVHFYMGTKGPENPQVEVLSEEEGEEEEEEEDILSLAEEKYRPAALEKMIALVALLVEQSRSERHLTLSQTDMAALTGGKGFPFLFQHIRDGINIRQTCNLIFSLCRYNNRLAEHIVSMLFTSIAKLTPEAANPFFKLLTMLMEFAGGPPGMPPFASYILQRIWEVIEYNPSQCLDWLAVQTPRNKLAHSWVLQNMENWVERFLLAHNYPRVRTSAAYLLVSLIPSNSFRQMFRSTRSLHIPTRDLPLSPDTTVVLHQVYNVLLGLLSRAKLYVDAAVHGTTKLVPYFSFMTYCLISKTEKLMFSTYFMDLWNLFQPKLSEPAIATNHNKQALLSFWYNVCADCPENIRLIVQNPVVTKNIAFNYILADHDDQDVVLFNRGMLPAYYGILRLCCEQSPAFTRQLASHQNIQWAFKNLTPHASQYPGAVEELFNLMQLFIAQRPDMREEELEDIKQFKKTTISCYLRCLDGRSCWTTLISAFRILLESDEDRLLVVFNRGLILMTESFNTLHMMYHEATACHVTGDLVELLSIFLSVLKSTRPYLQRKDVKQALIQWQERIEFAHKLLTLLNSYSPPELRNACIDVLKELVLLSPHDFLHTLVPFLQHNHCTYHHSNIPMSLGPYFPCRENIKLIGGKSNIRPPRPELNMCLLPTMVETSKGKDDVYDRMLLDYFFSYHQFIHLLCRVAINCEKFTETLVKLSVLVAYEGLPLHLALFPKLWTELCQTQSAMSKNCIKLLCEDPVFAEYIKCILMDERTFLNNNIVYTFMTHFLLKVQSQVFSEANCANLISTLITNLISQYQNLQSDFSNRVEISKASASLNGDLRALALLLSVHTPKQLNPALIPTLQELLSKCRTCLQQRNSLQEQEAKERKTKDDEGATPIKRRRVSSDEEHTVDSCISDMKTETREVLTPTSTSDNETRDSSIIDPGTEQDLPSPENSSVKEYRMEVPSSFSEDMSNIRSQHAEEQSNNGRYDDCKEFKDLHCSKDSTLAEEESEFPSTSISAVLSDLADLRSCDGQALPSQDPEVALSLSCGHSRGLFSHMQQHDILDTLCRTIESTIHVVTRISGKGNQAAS

CS(=O)(=O)c1ccc(NC(=O)CCl)cc1
inactive: USP34 0.0382 | USP36 0.166 | USP38 0.0532 | USP39 -0.186 | USP4 -0.0813

Source: the supplement of paper PMC11732987, “Enantioselective OTUD7B fragment discovery through chemoproteomics screening and high-throughput optimisation” (Communications Chemistry, 2025)
